According to PubChem BioAssay (EPA / NIEHS):
Results filed as inconclusive are left out. Calls of active or inactive are those of the source. Rule for the calls, unless noted: active = hit-call score of the fitted dose curve at least 0.9, where 1 is the maximum; inconclusive = response in the unintended direction; inactive = score below 0.9.

Assays:
[1] = read-out: UDP glucuronosyltransferase (UGT1A1), UGT1A1 (gene 54658); experiment: LTEA_HepaRG_UGT1A1: Life Technologies and Expression Analysis (LTEA) Assay for UDP glucuronosyltransferase (UGT1A1) using HepaRG (AID 2283538; active = hit-call score of the fitted dose curve at least 0.9, where 1 is the maximum; inactive = score below 0.9); conditions: mRNA level, 48 h; actives raise or lower the signal
In short: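 mRNA induction or loss of UGT1A1, by TaqMan qRT-PCR, in duplicate HepaRG wells after 48 h exposure to half-log dilutions topping at 100 uM; DMSO (0.5%) served as baseline.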

[2] = read-out: UDP glucuronosyltransferase (UGT1A6), UGT1A6 (gene 54578); experiment: LTEA_HepaRG_UGT1A6: Life Technologies and Expression Analysis (LTEA) Assay for UDP glucuronosyltransferase (UGT1A6) using HepaRG (AID 2283539; active = hit-call score of the fitted dose curve at least 0.9, where 1 is the maximum; inactive = score below 0.9); conditions: mRNA level, 48 h; actives raise or lower the signal
In short: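 Differentiated HepaRG cells, ~100,000/well, were exposed for 48 h in serum-free induction medium with 0.5% DMSO to 8-point half-log series topping at 100 uM, in duplicate. mRNA measured by Fluidigm TaqMan qRT-PCR, normalized to ACTB, GAPDH and POLR2A.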

[3] = read-out: X-box binding protein 1 (XBP1), XBP1 (gene 7494); experiment: LTEA_HepaRG_XBP1: Life Technologies and Expression Analysis (LTEA) Assay for X-box binding protein 1 (XBP1) using HepaRG (AID 2283540; active = hit-call score of the fitted dose curve at least 0.9, where 1 is the maximum; inactive = score below 0.9); conditions: mRNA level, 48 h; actives raise or lower the signal
In short: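 Differentiated human HepaRG cells in serum-free induction medium exposed 48 h in duplicate to eight half-log concentrations up to 100 uM in 0.5% DMSO. XBP1 mRNA measured by Fluidigm TaqMan qRT-PCR, normalized to ACTB, GAPDH, POLR2A; bidirectional fitting against DMSO.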

[4] = Tanguay_ZF_120hpf_MORT_legacy: (Legacy) Oregon State University Tanguay Lab 120 Hour Post-fertilization zebrafish Assay for Mortality (AID 2283633)
In short: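 Dechorionated Tropical 5D wild-type zebrafish embryos, one per well from 6 hpf, static exposure in 0.64% DMSO at 28C until 120 hpf. Mortality scored as binary by brightfield microscopy at 24 and 120 hpf.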

[5] = Tanguay_ZF_120hpf_YSE_legacy: (Legacy) Oregon State University Tanguay Lab 120 Hour Post-fertilization zebrafish Assay for Yolk Sac Edema (AID 2283634)
In short: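 Dechorionated Tropical 5D wild-type zebrafish embryos were exposed statically, one per well, from 6 to 120 hpf at 28C in 0.64% DMSO. Yolk sac edema was scored present/absent by brightfield at 120 hpf, and dead embryos were excluded.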

[6] = Tanguay_ZF_120hpf_AXIS_legacy: (Legacy) Oregon State University Tanguay Lab 120 Hour Post-fertilization zebrafish Assay for Body Axis Malformation (AID 2283635)
In short: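 Dechorionated wild-type Tropical 5D zebrafish embryos, one per well, statically exposed from 6 hpf to 120 hpf at 28C in 0.64% DMSO final. Body axis malformation scored present/absent by brightfield microscopy at 120 hpf; dead embryos excluded.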

[7] = Tanguay_ZF_120hpf_EYE_legacy: (Legacy) Oregon State University Tanguay Lab 120 Hour Post-fertilization zebrafish Assay for Eye Malformation (AID 2283636);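 note: binary presence or absence of eye malformation scored by brightfield in 120 hpf larvae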
In short: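 Static waterborne exposure of dechorionated zebrafish embryos (strain Tropical 5D), 6 to 120 hpf, sealed plates at 28C, 0.64% DMSO vehicle. Eye malformation is scored as a binary endpoint, with gain of signal analysed relative to DMSO.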

[8] = Tanguay_ZF_120hpf_SNOU_legacy: (Legacy) Oregon State University Tanguay Lab 120 Hour Post-fertilization zebrafish Assay for Snout Malformation (AID 2283637)
In short: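 Dechorionated zebrafish, individually housed from 6 hpf in covered, sealed wells at 28C with 0.64% DMSO vehicle, were examined at 120 hpf for snout malformation. Responses were binary and analysed positive-direction relative to DMSO.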

[9] = read-out: Cellular tumor antigen p53 (Homo sapiens) (UniProt P04637); experiment: LTEA_HepaRG_TP53: Life Technologies and Expression Analysis (LTEA) Assay for Tumor Protein P53 (TP53) using HepaRG (AID 2283537; active = hit-call score of the fitted dose curve at least 0.9, where 1 is the maximum; inactive = score below 0.9); conditions: mRNA level, 48 h; actives raise or lower the signal
In short: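 TP53 transcript measured by qRT-PCR, normalized to three housekeeping genes, after 48 h treatment of human HepaRG cultures with chemicals from 100 uM downward in half-log steps (0.5% DMSO vehicle, serum-free induction medium). Up- or down-regulation fitted against DMSO.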

[10] = target: Cellular tumor antigen p53 (Homo sapiens) (UniProt P04637); experiment: TOX21_p53_BLA_p2_ratio: Tox21 HCT-116 p53 Agonism Beta-lactamase Assay, Ratio, Phase 2 (AID 2283592)
Chain of Cellular tumor antigen p53 (Homo sapiens) (P04637 whole entry, looked up): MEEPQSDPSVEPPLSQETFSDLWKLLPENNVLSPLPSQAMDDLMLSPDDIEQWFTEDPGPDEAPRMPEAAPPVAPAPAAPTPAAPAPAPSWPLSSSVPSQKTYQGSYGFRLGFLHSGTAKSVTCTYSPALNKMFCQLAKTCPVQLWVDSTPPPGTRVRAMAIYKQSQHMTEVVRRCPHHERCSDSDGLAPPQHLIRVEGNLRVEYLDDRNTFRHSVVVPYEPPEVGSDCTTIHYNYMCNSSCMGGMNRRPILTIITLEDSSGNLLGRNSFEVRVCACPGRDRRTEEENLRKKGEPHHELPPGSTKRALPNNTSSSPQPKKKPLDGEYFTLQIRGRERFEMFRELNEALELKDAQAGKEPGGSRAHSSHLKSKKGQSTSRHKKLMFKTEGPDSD
In short: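 First, HCT116 reporter cells settle for 5 h at 37C. Next, DMSO compound solutions are pinned in (217-fold dilution) and left 16 h. Finally, CCF4-AM substrate is loaded 2 h at room temperature and the 460/530 nm ratio read.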

[11] = TOX21_p53_BLA_p3_viability: Viability Assessment in the Tox21 HCT-116 p53 Agonism Beta-lactamase Assay, Phase 3 (AID 2283593);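 note: cells exposed to compound for 16 h before reading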
In short: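 HCT-116 cells (4000/well) rested 5 h at 37C, then got DMSO compounds by pin tool (217-fold dilution) for 16 h at 37C, 5% CO2. After the bla read, CellTiter-Glo was added and luminescence read at 30 min, room temperature.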

[12] = target: Cellular tumor antigen p53 (Homo sapiens) (UniProt P04637); experiment: TOX21_p53_BLA_p3_ratio: Tox21 HCT-116 p53 Agonism Beta-lactamase Assay, Ratio, Phase 3 (AID 2283596)
In short: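 Cells were seeded at 4000/well, rested 5 h at 37C, then dosed with DMSO compound solutions (217-fold dilution) for 16 h. CCF4-AM substrate was loaded for 2 h at room temperature, and the 460/530 nm emission ratio was fitted for gain of signal versus DMSO.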

[13] = TOX21_p53_BLA_p4_viability: Viability Assessment in the Tox21 HCT-116 p53 Agonism Beta-lactamase Assay, Phase 4 (AID 2283597);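 note: hits lower the luminescence signal meaning cytotoxicity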
In short: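 4000 HCT116 cells per well; 5 h attachment; compounds from DMSO, 217-fold dilution; 16 h at 37C. Then CCF4-AM, 2 h RT, followed by CellTiter-Glo, 30 min RT, luminescence. Decrease = cytotoxicity.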

[14] = TOX21_p53_BLA_p5_viability: Viability Assessment in the Tox21 HCT-116 p53 Agonism Beta-lactamase Assay, Phase 5 (AID 2283600)
In short: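 Decreased CellTiter-Glo luminescence denotes lost viability. Exposure: 16 h at 37C, 5% CO2, with compounds from DMSO stocks diluted 217-fold in wells of 4000 cells.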

[15] = ATG_XTT_Cytotoxicity: Cytotoxicity Assessment in the Attagene TRANS-FACTORIAL HepG2 Assay (AID 2283584)
In short: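 HepG2 cells transiently transfected with GAL4-UAS multiple reporter units, dosed 24 h; cytotoxicity read by XTT as loss of signal versus DMSO baseline.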

[16] = TOX21_p53_BLA_p2_viability: Viability Assessment in the Tox21 HCT-116 p53 Agonism Beta-lactamase Assay, Phase 2 (AID 2283591);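 note: actives lower the ATP signal meaning cytotoxicity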
In short: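 HCT-116 p53-bla cells (4000/well) rested 5 h at 37C, then received compounds in DMSO (217-fold dilution) for 16 h at 37C, 5% CO2. After the CCF4 read, CellTiter-Glo was added; ATP luminescence was read after 30 min at room temperature.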

[17] = target: Cellular tumor antigen p53 (Homo sapiens) (UniProt P04637); experiment: TOX21_p53_BLA_p4_ratio: Tox21 HCT-116 p53 Agonism Beta-lactamase Assay, Ratio, Phase 4 (AID 2283601)
In short: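 HCT116 cells carrying an inducible beta-lactamase reporter were plated at 4000 cells/well, rested 5 h, then exposed to compounds in DMSO (217-fold dilution) for 16 h at 37C. CCF4-AM substrate was loaded 2 h at room temperature; 460/530 nm emission ratio scored gain-of-signal versus DMSO.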

SMILES	outcome [1]	outcome [2]	outcome [3]	outcome [4]	outcome [5]	outcome [6]	outcome [7]	outcome [8]	outcome [9]	AC50 [1]	outcome [10]	outcome [11]	outcome [12]	outcome [13]	outcome [14]	outcome [15]	outcome [16]	outcome [17]
CCCC(=O)O	inactive	inactive	inactive	inactive	inactive	inactive	inactive	inactive										
CC(C)(O)c1ccc(CNC(=O)c2cccnc2Oc2ccc(F)cc2)cc1		inactive	inactive	inactive	inactive	inactive	inactive	inactive	inactive	4.71 µM (active)	inactive	inactive	inactive	inactive	inactive			
CC(C)c1cccc(C(C)C)c1	inactive	inactive	inactive	inactive		inactive	inactive											
O=C1O[C@H]([C@H](O)CO)C(O)=C1O	inactive	inactive	inactive	inactive	inactive	inactive	inactive		inactive		inactive	inactive	inactive	inactive		inactive	inactive	inactive
OCC(O)CO	inactive	inactive	inactive	inactive	inactive	inactive	inactive	inactive	inactive									
